Sampled rows, rich in hits. Any-hit rate of the full collection: about 21%.
Pf growth 48h – inhibits P. falciparum growth in the first generation, 48 h. Potency, µM (doses to about 28.7 µM), without a hit: top-dose activity change, negative = inhibition, usual class: inhibitors. hit rate 5.9% among 310,000. AID 504832. P. falciparum luciferase growth in erythrocytes, 48 h; also: potency is read from the fitted curve at half-maximal effect; % is scaled to controls: 0 for no effect and ±100 for the full control effect
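Cell-based growth assay: transgenic P. falciparum expressing firefly luciferase, cultured in red cells within RPMI 1640 containing 0.5% w/v Albumax, 24 mM bicarbonate and gentamycin. A drop in luciferase activity indicates inhibition.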
Cycloheximide cs – counter-screen hit for Shiga toxin inhibitors, cycloheximide; AID 2314; cell reporter, cycloheximide protein synthesis inhibition counterscreen; hit rate 12% among 300,000; max response, %; in the data active = max response mostly above about 13%, no sharp cut-off; inactive = mostly below about 14%; also: read at 38.3 µM for the half of the compounds with a filed dose; 0% is about no effect
Pf growth 96h – P. falciparum growth inhibition at 96 hours. P. falciparum luciferase reporter growth, 96 h. hit rate 6.9% among 320,000. Potency, µM (series often up to 28.7 µM), inactives show top-dose activity change, negative = inhibition, actives largely listed as inhibitors; also: potency is read from the fitted curve at half-maximal effect; % is scaled to controls: 0 for no effect and ±100 for the full control effect
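Compounds incubated with erythrocytes infected by luciferase-expressing P. falciparum (2% hematocrit, 0.05% parasitemia final) for 96 hours, 37 C in 5% CO2. Growth inhibition scored as decreased luciferase luminescence.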
Shiga inhibitor – Shiga toxin inhibition | hit rate 9.2% among 290,000 | AID 2315 | Vero cells, Shiga toxin protein synthesis inhibition reporter | inhibition, % at 38.7 µM; in the data active = inhibition mostly above about 28%, no sharp cut-off; inactive = mostly below about 43%; also: 0% is about no effect
CLK4 ADP-Glo – CLK4 (human) kinase inhibition, ADP-Glo confirmation | shares compounds with Pf growth 48h | recombinant Clk4, RS peptide, ADP-Glo luminescence | Potency, µM (doses to about 80 µM), without a hit: at the top dose activity, negative = inhibition, usual class: inhibitors | hit rate 80% among 65
Target sequence (Q9HAZ1 whole entry, looked up): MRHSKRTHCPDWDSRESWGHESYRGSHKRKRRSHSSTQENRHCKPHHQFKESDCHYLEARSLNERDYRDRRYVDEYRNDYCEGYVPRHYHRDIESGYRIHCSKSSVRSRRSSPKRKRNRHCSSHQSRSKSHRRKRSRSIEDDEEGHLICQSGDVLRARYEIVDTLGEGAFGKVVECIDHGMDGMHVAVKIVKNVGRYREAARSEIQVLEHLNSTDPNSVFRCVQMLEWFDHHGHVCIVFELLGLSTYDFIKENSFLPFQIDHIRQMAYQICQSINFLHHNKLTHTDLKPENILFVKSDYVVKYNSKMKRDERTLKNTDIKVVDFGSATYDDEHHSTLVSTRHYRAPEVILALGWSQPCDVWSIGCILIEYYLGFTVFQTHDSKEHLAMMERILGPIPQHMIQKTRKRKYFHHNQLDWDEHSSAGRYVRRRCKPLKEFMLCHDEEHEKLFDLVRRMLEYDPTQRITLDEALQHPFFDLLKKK
CLK4 cf ADP-FP – confirmation of human CDC-like kinase 4 (CLK4) inhibitors | shares compounds with Pf growth 48h | recombinant Clk4, ADP Transcreener FP, RS peptide | Potency, µM (highest dose often 80 µM), for inactives: at the highest dose activity, negative = inhibition, most hits filed as inhibitors | hit rate 70% among 65
* = called active by the depositor; ? = inconclusive; . = no result shown; ! = repeats disagree. Unless noted, calls follow the shape of the dose curve; as a rule, active = well fitted curve in the direction sought with a large enough effect; inconclusive = small, poorly fitted or top-dose-only effect, or another doubt; inactive = no such curve, though single readings can be large; an effect the other way counts as inactive or inconclusive.

SMILES | Pf growth 48h | Cycloheximide cs | Pf growth 96h | Shiga inhibitor | CLK4 ADP-Glo | CLK4 cf ADP-FP
CC1CCN(C(=O)CSc2nc3c(cnn3-c3ccccc3)c(=O)[nH]2)CC1 | . | -3.1 | ? | 14.2 | . | .
O=C(Nc1nc(-c2ccccc2)ns1)c1ccncc1 | 42.7% | 1.7 | 69.2% | 18.2 | . | .
Cc1cccc(NC(=O)c2cccc(S(=O)(=O)NCc3ccccc3)c2)n1 | -16.1% | . | 0.0% | . | . | .
CCSc1nnc(NC(=O)C2CC2c2ccccc2)s1 (stereo unspecified) | -17.8% | -0.9 | ? | 7.8 | . | .
Cc1csc(CNc2ncnc3ccc(-c4ccc5c(c4)OCO5)cc23)c1 | 10.4µM* | . | 3.29µM* | . | 0.159µM* | 0.159µM*
Cc1csc(CNc2ncnc3ccc(-c4ccc5c(c4)OCCO5)cc23)c1 | 11.7µM* | . | ? | . | 0.447µM* | 0.562µM*
Cc1csc(CNc2ncnc3ccc(-c4ccoc4)cc23)c1 | 13.1µM*! | . | ? | . | 0.562µM* | 0.562µM*
Cc1csc(CNc2ncnc3ccc(-c4cccnc4)cc23)c1 | ? | . | 10.4µM* | . | 4.47µM* | 11.2µM*
Cc1csc(CNc2ncnc3ccc(-c4ccccc4Cl)cc23)c1 | 9.28µM* | . | 2.62µM* | . | 8.91µM* | ?
COc1cccc(-c2ccc3ncnc(NCc4cc(C)cs4)c3c2)c1 | 6.57µM* | . | 4.15µM* | . | 0.891µM* | 1.26µM*
O=S(=O)(c1ccc2ccccc2c1)N(CC1CO1)c1ccccc1 (stereo unspecified) | -1.3% | 1.0 | 14.0% | -2.7 | . | .

Compound activity as filed in PubChem BioAssay.
